Experimental data: the supplement of paper PMC10849652
Targets with a hit are over-represented here; the source holds about 8,800 in all. About 0.5% of all pairs of compound and target were hits. A number with no mark means an inactive call.

Tests used:
Assay in all cases: log2 fold change, soluble protein after heating vs DMSO (PISA); higher = thermal stabilisation; K562 lysate, 10 uM; active = over 0.2 and 3.5 SD of the protein, either way, in both replicates (recomputed)
erlotinib = compound: C#Cc1cccc(Nc2ncnc3cc(OCCOC)c(OCCOC)cc23)c1 [erlotinib]
How it was run: (§1)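 Log-two fold change in thermal stability relative to solvent controls is reported from duplicates. For each sample, crude K562 extract from dounce-homogenised pellets in PBS pH 7.4 with 1 mM MgCl2, at 1 mg/mL protein, was treated with 10 μM compound for 30 min. Aliquots heated for 3 min across 48°C-58°C were pooled, brought to 0.5% NP-40 at 4°C and cleared at 21,000xg for 90 min. The supernatant was quantified by TMTpro 16plex LC-MS/MS with channel sums equalised.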

[1] = compound: C/C(=N\NC(=O)C1=CC(=CC=C1)S(=O)(=O)N2CCOCC2)/C3=C(C=CC(=C3)Cl)O
How it was run: as §1

[2] = compound: C1=CC(=CC=C1C2=NC3=C(N2)C=C(C=C3)C(=O)N)OC4=CC=C(C=C4)Cl
How it was run: as §1

[3] = compound: C1=CC2=C(C=CC(=C2)/C=C\3/C(=O)NC(=NCC4=CC=CS4)S3)N=C1
How it was run: as §1

[4] = compound: C1=CC=C(C=C1)C2=NC(=C(N2)C3=CC=NC=C3)C4=CC(=C(C=C4)Cl)O
How it was run: as §1

[5] = compound: C1=CC=C2C(=C1)C3=NNC4=CC=CC(=C43)C2=O
How it was run: as §1

[6] = compound: C1CCN(C1)C(=O)NC2=CC=CC(=C2)NC3=NC=C(C(=N3)NCCC4=CN=CN4)Br
How it was run: as §1

[7] = compound: C1CN(CCC1(CC2=CC=C(C=C2)Cl)N)C3=NC=NC4=C3C=CN4
How it was run: as §1

IRAK-1-4 Inhibitor I = compound: C1COCCN1CCN2C3=CC=CC=C3N=C2NC(=O)C4=CC(=CC=C4)[N+](=O)[O-] [IRAK-1-4 Inhibitor I]
How it was run: as §1

ralimetinib = compound: CC(C)(C)Cn1c(N)nc2ccc(-c3[nH]c(C(C)(C)C)nc3-c3ccc(F)cc3)nc21 [ralimetinib]
How it was run: as §1

[8] = compound: CC(C)(O)CC(=O)NCCn1ccc2ncnc(Nc3ccc(Oc4cccc(C(F)(F)F)c4)c(Cl)c3)c21
How it was run: as §1

[9] = compound: CC(C)C1=C2N=C(C=C(N2N=C1)NCC3=CC=CC=C3)NCCCCCCN
How it was run: as §1

[10] = compound: CC1=C(C(CC(=O)N1)C2=CC=C(C=C2)C(F)(F)F)C(=O)NC3=C(C=C4C(=C3)C=NN4)F
How it was run: as §1

[11] = compound: CC1=C(C=C(C=C1)NC(=O)C2=CC(=CC=C2)C(C)(C)C#N)NC3=CC4=C(C=C3)N=CN(C4=O)C
How it was run: as §1

[12] = compound: CC1=C(C=C(C=C1)NC(=O)C2=CC(=CC=C2)N(C)C)NC(=O)C3=CC=C(C=C3)O
How it was run: as §1

[13] = compound: CC(=O)c1cnc2ccc(-c3cc(Cl)c(O)c(Cl)c3)nc2c1N[C@H]1CC[C@H](CN(C)C)CC1
How it was run: as §1

[14] = compound: CC1=CC=C(C=C1)SC2=C3C=C(SC3=CN=C2)C(=O)N
How it was run: as §1

[15] = compound: C1=CC2=NC=CN=C2C=C1/C=C/3\C(=O)NC(=O)S3
How it was run: as §1

ibrutinib = compound: C=CC(=O)N1CCC[C@@H](n2nc(-c3ccc(Oc4ccccc4)cc3)c3c(N)ncnc32)C1 [ibrutinib]
How it was run: as §1

[16] = compound: CC1=C(C2=C(C=C1)C(=O)C3=CC=CC=C3N2CCCN)C
How it was run: as §1

Sequence of UniProt Q13155 (Q13155 whole entry, looked up): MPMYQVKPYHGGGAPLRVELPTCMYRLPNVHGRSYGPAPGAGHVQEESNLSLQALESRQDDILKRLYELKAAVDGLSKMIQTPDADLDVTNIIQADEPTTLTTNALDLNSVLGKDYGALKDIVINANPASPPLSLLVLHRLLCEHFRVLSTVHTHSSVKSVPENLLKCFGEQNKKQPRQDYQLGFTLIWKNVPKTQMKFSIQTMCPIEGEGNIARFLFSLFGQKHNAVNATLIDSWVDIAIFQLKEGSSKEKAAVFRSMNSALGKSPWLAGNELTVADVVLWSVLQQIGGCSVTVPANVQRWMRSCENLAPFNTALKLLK
Sequence of UniProt Q7L211 (Q7L211 whole entry, looked up): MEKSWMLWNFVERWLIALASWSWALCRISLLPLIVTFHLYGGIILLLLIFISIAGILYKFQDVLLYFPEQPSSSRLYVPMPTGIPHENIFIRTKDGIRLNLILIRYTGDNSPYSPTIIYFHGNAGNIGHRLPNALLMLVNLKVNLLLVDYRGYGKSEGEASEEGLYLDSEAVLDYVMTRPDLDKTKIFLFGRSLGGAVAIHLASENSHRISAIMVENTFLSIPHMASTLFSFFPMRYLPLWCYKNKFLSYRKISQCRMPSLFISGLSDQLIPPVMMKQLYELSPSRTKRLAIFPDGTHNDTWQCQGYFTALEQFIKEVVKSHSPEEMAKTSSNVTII
Sequence of UniProt Q9BXX2 (Q9BXX2 whole entry, looked up): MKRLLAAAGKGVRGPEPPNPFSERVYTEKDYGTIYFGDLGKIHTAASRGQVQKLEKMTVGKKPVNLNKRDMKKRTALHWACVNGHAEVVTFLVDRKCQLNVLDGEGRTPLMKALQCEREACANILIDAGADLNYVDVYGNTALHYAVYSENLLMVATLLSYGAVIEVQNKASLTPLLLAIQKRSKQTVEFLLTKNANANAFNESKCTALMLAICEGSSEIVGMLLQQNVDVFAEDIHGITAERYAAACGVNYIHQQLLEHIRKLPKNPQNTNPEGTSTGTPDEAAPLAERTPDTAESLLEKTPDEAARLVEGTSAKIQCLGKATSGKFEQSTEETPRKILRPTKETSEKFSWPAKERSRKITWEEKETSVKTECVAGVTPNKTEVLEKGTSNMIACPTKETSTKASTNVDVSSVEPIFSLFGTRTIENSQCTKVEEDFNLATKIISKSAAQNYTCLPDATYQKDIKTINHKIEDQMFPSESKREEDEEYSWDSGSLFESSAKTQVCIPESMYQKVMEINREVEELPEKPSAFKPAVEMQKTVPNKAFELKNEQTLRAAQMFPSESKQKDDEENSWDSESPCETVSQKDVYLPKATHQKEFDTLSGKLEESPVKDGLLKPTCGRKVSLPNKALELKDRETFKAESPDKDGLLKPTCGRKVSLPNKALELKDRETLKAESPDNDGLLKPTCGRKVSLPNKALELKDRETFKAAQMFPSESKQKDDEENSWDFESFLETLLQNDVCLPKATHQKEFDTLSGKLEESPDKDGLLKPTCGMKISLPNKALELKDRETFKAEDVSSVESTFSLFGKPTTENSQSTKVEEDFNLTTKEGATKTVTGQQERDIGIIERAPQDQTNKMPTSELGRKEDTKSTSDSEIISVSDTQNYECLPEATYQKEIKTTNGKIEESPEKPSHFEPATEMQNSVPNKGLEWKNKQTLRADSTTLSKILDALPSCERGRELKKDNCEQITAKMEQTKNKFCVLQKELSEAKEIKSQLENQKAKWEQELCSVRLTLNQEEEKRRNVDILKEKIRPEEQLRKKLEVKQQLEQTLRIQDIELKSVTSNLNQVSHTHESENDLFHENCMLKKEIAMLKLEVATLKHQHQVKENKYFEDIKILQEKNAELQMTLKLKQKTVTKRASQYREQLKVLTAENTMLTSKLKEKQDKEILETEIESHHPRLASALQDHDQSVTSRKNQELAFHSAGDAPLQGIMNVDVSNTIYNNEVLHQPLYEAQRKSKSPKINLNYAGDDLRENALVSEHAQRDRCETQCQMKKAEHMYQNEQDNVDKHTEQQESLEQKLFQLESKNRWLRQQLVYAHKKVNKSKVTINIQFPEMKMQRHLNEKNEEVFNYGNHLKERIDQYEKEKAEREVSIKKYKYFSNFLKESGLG
Sequence of UniProt P78536 (P78536 whole entry, looked up): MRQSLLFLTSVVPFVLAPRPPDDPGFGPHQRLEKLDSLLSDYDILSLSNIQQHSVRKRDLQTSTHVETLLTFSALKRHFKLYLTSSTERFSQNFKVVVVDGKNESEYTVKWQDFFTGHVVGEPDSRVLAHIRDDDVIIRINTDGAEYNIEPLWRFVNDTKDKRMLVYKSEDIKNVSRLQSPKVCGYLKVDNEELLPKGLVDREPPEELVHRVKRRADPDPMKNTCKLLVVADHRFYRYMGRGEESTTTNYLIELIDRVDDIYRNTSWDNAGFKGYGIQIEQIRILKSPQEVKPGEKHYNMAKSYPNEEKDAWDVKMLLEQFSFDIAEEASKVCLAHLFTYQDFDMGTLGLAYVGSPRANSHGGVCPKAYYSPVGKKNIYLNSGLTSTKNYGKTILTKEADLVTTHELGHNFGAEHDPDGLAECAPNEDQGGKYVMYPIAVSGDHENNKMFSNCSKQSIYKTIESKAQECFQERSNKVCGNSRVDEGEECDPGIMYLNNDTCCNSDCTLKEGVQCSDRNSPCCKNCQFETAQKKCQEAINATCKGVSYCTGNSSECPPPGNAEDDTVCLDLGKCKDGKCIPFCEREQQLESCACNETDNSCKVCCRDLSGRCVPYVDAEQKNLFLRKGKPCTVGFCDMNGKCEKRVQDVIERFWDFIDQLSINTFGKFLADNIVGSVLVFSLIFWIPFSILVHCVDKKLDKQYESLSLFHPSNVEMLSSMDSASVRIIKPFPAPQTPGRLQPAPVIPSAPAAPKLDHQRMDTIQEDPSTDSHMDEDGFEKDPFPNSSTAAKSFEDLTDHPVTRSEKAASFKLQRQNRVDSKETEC
Sequence of UniProt Q2VPB7 (Q2VPB7 whole entry, looked up): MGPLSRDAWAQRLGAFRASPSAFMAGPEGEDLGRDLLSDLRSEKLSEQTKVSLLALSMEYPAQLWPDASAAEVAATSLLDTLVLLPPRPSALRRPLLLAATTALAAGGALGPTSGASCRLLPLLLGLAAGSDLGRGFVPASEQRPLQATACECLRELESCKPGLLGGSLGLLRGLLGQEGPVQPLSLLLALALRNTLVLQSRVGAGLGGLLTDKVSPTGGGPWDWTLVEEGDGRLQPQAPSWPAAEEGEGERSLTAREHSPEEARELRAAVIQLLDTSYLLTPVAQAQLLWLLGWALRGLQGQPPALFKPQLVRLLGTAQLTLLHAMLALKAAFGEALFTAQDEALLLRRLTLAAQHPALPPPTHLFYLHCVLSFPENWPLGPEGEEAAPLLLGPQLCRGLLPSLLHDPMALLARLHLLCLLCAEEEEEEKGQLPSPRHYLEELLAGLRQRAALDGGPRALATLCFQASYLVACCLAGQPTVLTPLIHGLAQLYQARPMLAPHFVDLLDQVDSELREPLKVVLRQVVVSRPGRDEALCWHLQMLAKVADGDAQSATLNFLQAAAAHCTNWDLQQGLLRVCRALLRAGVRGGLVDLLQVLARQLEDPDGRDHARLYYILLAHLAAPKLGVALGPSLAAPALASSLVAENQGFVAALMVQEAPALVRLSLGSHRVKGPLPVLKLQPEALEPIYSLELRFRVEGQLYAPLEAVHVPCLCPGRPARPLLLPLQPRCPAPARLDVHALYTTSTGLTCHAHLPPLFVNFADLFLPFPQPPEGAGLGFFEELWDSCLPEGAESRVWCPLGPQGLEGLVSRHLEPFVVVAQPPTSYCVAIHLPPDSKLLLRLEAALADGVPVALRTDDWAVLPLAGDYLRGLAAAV
Sequence of UniProt O15120 (O15120 whole entry, looked up): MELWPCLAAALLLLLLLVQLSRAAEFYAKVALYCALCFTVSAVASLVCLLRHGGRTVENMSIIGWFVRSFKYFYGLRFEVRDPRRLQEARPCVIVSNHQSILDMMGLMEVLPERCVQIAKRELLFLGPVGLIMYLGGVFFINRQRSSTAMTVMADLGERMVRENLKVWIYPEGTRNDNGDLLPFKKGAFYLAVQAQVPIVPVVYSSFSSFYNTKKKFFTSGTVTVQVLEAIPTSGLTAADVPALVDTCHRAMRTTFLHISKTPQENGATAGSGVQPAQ
Sequence of UniProt Q9Y303 (Q9Y303 whole entry, looked up): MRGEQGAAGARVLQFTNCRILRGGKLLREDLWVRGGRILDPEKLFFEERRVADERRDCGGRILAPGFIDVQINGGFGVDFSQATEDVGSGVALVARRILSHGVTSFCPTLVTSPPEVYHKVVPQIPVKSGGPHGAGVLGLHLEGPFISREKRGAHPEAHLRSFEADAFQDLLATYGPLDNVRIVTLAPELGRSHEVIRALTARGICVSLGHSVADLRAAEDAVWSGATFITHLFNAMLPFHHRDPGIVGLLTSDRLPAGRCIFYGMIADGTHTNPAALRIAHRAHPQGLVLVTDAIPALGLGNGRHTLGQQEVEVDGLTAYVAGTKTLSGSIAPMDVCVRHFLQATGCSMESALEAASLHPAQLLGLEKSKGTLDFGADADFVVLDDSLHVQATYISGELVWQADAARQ
Sequence of UniProt Q9NXR5 (Q9NXR5 whole entry, looked up): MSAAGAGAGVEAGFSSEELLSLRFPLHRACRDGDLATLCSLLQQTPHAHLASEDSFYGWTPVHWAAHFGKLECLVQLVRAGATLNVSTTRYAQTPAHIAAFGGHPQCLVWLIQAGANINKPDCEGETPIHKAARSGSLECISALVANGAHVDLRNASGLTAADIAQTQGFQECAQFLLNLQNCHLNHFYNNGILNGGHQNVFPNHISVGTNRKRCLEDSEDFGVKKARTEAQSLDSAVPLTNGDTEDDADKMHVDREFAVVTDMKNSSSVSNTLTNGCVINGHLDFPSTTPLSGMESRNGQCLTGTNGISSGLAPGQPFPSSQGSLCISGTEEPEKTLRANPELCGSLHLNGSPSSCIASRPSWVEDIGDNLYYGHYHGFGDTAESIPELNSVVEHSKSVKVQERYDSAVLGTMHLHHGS

Row | Target | log2 fold change (erlotinib) | log2 fold change [1] | log2 fold change [2] | log2 fold change [3] | log2 fold change [4] | log2 fold change [5] | log2 fold change [6] | log2 fold change [7] | log2 fold change (IRAK-1-4 Inhibitor I) | log2 fold change (ralimetinib) | log2 fold change [8] | log2 fold change [9] | log2 fold change [10] | log2 fold change [11] | log2 fold change [12] | log2 fold change [13] | log2 fold change [14] | log2 fold change [15] | log2 fold change (ibrutinib) | log2 fold change [16]
1 | AGPAT2 (UniProt O15120) | -0.032 | -0.064 | 0.013 | 0.245 | -0.114 | 0.024 | -0.038 | 0.069 | -0.027 | 0.1 | -0.071 | 0.046 | 0.03 | -0.064 | 0.013 |  |  |  |  | 
2 | ABI1 isoform 6 (UniProt Q8IZP0) |  |  |  |  |  |  | -0.167 | 0.213 |  |  |  |  |  |  |  | -0.034 | -0.028 |  |  | 
3 | ACAT1, A0A5F9ZHJ0 |  |  |  |  | -0.128 |  |  |  | 0.075 | 0.034 | -0.129 |  | -0.106 |  | 0.013 |  |  |  |  | 
4 | ANKRD10 (UniProt Q9NXR5) | 0.023 | 0.045 | -0.041 | 0.009 | 0.012 | -0.066 |  |  | -0.059 | 0.005 | 0.042 | -0.023 | 0.046 | -0.008 | 0.046 | -0.172 | -0.085 | 0.055 | -0.076 | 0.004
5 | ANKRD30B (UniProt Q9BXX2) | 0.077 | 0.106 | -0.053 | -0.115 | -0.032 | -0.047 | -0.006 | 0.124 | 0.095 | -0.007 | -0.16 | 0.038 | -0.098 |  | 0.024 | -0.086 | -0.167 | 0.005 | -0.063 | -0.064
6 | AP3D1 isoform 2 (UniProt O14617) | 0.029 | -0.082 | -0.15 | -0.162 |  | -0.026 |  |  |  |  |  | 0.09 | 0.127 |  |  | -0.085 | 0.053 |  |  | 
7 | ABHD13 (UniProt Q7L211) |  | 0.015 |  | 0.021 |  | -0.071 | 0.176 | 0.04 |  |  |  |  | -0.028 | 0.03 |  | -0.017 | 0.003 | 0.011 | 0.041 | 0.196
8 | AP5B1 (UniProt Q2VPB7) | 0.006 |  | -0.05 |  | 0.014 |  | 0.073 | 0.046 | 0.03 | -0.04 | -0.072 | 0.011 | 0.021 | -0.08 | 0.036 | -0.037 | -0.006 | -0.069 | 0.112 | -0.067
9 | AMDHD2 (UniProt Q9Y303) |  | -0.527 (active) |  | 0.212 |  | -0.391 |  |  |  |  |  |  |  | 0.014 |  |  |  |  |  | 
10 | ANXA2 (UniProt H0YL33) | -0.153 |  | 0.088 |  | -0.027 |  |  |  | -0.031 | -0.076 | 0.129 | -0.353 | 0.033 | -0.211 | 0.005 | -0.167 | -0.144 | -0.108 | 0.235 | 0.025
11 | AIMP2 isoform 2 (UniProt Q13155) |  |  |  |  | 0.061 |  |  |  | 0.006 | 0.061 | -0.036 |  |  | 0.089 | 0.023 | 0.064 | 0 | 0.056 | -0.28 | 
12 | ADAM17 (UniProt P78536) | 0.021 | -0.013 | 0.017 | 0.023 | 0.044 | -0.115 | 0.052 | -0.093 | 0.04 | -0.012 | -0.032 | -0.056 | 0.16 | -0.013 | -0.027 |  |  | -0.023 | 0.037 | -0.029
13 | AGGF1 (UniProt Q8N302) | -0.015 | -0.056 | 0.054 | -0.19 | 0.018 | 0.057 | -0.038 | -0.022 | 0.023 | -0.014 | -0.023 | -0.017 | -0.011 | 0.034 | -0.04 | 0.077 | -0.341 | -0.077 | 0.034 | 
